Measured values taken from the supplement of paper PMC11732987, “Enantioselective OTUD7B fragment discovery through chemoproteomics screening and high-throughput optimisation” (Communications Chemistry, 2025).

These compounds were tested against T1, USP38 (UniProt Q8NB14) (assay: log2 ratio of Biotin-Ahx-Ub-VS probe labelling (compound/DMSO); higher = less target engagement, active = hit call of the paper (q ≤ 0.05, log2 ratio ≤ -1)). Conditions: compound concentration: 50uM; treatment time: 3 h.
T1 sequence (whole entry): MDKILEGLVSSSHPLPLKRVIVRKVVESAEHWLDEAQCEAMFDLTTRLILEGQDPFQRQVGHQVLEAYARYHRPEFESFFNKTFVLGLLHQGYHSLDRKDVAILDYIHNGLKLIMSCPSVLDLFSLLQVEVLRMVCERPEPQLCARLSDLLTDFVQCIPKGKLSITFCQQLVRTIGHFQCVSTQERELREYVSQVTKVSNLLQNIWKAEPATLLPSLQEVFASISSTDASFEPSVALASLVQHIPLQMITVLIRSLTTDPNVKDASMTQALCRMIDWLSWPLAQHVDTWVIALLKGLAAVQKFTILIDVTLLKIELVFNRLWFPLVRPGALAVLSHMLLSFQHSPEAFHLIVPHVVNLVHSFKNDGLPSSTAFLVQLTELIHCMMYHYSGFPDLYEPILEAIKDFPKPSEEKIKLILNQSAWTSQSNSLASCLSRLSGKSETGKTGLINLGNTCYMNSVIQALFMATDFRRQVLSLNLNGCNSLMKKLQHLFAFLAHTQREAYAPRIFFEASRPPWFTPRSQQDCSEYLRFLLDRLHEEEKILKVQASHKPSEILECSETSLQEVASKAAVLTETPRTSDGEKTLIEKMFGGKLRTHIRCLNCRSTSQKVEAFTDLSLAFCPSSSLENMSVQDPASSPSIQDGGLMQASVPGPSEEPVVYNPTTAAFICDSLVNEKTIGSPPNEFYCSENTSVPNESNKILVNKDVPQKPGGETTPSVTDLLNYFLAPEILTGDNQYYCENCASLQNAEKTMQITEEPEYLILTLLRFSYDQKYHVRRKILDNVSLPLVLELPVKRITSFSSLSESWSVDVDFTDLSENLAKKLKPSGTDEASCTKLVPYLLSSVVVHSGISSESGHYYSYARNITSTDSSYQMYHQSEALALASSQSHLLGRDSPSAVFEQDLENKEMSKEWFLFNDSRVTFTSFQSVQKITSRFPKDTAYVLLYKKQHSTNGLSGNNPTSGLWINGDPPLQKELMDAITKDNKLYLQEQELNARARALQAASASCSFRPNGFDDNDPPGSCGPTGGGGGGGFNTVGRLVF
Procedure: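 Round 2 competitive ABPP in HEK293T lysate. Compounds were tested at 50 and 200 µM for 3 h, followed by Biotin-Ahx-Ub-VS enrichment and diaPASEF LC-MS/MS. Values are the average log2 ratio (compound/DMSO) from an unpaired t-test (n=3 treated, n=26 DMSO).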

log2 ratio of Biotin-Ahx-Ub-VS probe labelling, inactive:
COc1cccc(CN(C)C(=O)CCl)c1 0.0582
CCC1c2ccsc2CCN1C(=O)CCl (configuration not stated) 0.124
O=C(CCl)NC1CCOc2ccccc21 (configuration not stated) 0.0839
CN1c2ccccc2C(NC(=O)CCl)CS1(=O)=O (configuration not stated) -0.19
Cl.O=C(CCl)N1CCc2ncncc2C1 -0.214
Cl.Cn1ncc2c1CCCC2NC(=O)CCl (configuration not stated) 0.328

Same assay, conditions: compound concentration: 200uM; treatment time: 3 h

log2 ratio of Biotin-Ahx-Ub-VS probe labelling, inactive:
COc1cccc(CN(C)C(=O)CCl)c1 -0.322
CCC1c2ccsc2CCN1C(=O)CCl (configuration not stated) -0.277
O=C(CCl)NC1CCOc2ccccc21 (configuration not stated) -0.0989
CN1c2ccccc2C(NC(=O)CCl)CS1(=O)=O (configuration not stated) -0.231
Cl.O=C(CCl)N1CCc2ncncc2C1 -0.296
Cl.Cn1ncc2c1CCCC2NC(=O)CCl (configuration not stated) -0.153
